Assay outcomes: PubChem, National Center for Advancing Translational Sciences (NCATS)
MARV entry inh = qHTS for Inhibitors of binding or entry into cells for Marburg Virus | actives 6.5% (n = 18,000) | Potency, µM (doses to about 49.2 µM), inactives show at the highest dose activity change, negative = inhibition, usual class: inhibitors | AID 720532, 2013 | Marburg virus pseudotype entry/binding inhibition, cell-based
Lassa entry = qHTS for Inhibitors of binding or entry into cells for Lassa Virus. Lassa virus pseudotyped entry inhibition, cell-based qHTS. Potency, µM (titrated, usually from 49.2 µM), without a hit: at the top dose activity change, negative = inhibition, usual class: inhibitors. actives 4.1% (n = 18,000)
Active calls of the source: *; u = inconclusive; x = no result given; ! = not confirmed by another sample; [ ] = remark or other dose. Sampled rows, rich in hits. Any-hit rate of the full collection: about 8%. The call rests on the fitted dose curve; tested in HEK293 cells. On the % scale 0 is the no-effect control and ±100 the full control effect; potency means the concentration at half of the fitted maximal effect.

SMILES	MARV entry inh	Lassa entry
CCCCC/C=C\C/C=C\C/C=C\C/C=C\CCCC(=O)Nc1ccc(O)cc1	u	32µM*
CCC(=O)c1ccc(O)cc1	17%	-4%
CC(C)[C@H]1c2ccc(F)cc2CC[C@@]1(CCN(C)CCCc1nc2ccccc2[nH]1)OC(=O)C1CC1	8.9µM*	u
C(#C[C@@H]1C=C[C@H]2OC(c3ccccc3)OC[C@H]2O1)c1ccccc1 (some centres not stated)	15%[8.59 µM]	2%[8.59 µM]
CCN(CC)CCO[C@H]1CC[C@@]2(C)C(=CC[C@@H]3[C@H]2CC[C@]2(C)C(=O)CC[C@H]32)C1	13µM*	-23%
NS(=O)(=O)c1ccc(Nc2cc(-c3ccc(O)c(F)c3)[nH]n2)cc1	-27%	39%
CC[C@@H](c1ccccc1)n1c(=O)n2n(c1=O)[C@H]1[C@H](O)[C@@H]3O[C@H]3C(=NOCc3ccccc3)[C@H]1CC2	u	6%[8.59 µM]
CCN1C(N(C)CCOC)=NC(c2cccc(F)c2)C(C(=O)OC)=C1C (configuration not stated)	-24%[8.59 µM]	x
CS(=O)(=O)Nc1ccc(N=Cc2c(O)[nH]c3ccccc23)cc1	131%	83%
CCN1C(=O)[C@@H]2[C@H]3[C@H](O)[C@H](O)CC(=NOC[C@@H](C)[C@H](OCc4ccccc4)C(C)C)[C@@H]3CC[C@H]2C1=O	1%[8.59 µM]	x
Oc1ccc(C2Oc3cc(O)cc(O)c3CC2O)cc1 (configuration not stated)	-4%	-4%
Nc1ncn([C@H]2O[C@@H](CO)[C@@H](O)[C@@H]2O)c(=O)n1	3.2µM*	2µM*
CC(C)(C)N1C(=O)[C@@H]2[C@H]3[C@H](O)[C@H](O)CC(=NOCc4ccccc4)[C@H]3CC[C@H]2C1=O	-9%[8.59 µM]	-3%[8.59 µM]
OC[C@H]1O[C@H](c2ccccc2)C=C[C@H]1O	-8%[8.59 µM]	-16%[8.59 µM]
CCN1C(=NCCc2cccnc2)NC(c2ccccc2)C(C(=O)OC)=C1C (configuration not stated)	u	-8%[8.59 µM]
CC[C@H]1C[C@@H]2C[C@H]3c4[nH]c5ccc(OC)cc5c4CCN(C2)[C@@H]13	28µM*	-11%
CO[C@H]1C[C@@H]2CC[C@@H](C)[C@@](O)(O2)C(=O)C(=O)N2CCCC[C@H]2C(=O)OC([C@H](C)C[C@@H]2CC[C@@H](O)[C@H](OC)C2)CC(=O)[C@H](C)/C=C(\C)[C@@H](O)[C@@H](OC)C(=O)[C@H](C)C[C@H](C)/C=C/C=C/C=C/1C (some centres not stated)	35µM*!	28µM*!
C[C@@H]1O[C@@H](O[C@H]2CC[C@]3(C=O)C4CC[C@]5(C)[C@@H](C6=CC(=O)OC6)CC[C@]5(O)[C@@H]4CC[C@]3(O)C2)[C@H](O)[C@H](O)[C@H]1O (some centres not stated)	0.1µM*	0.11µM*
CCC(=O)O[C@]1(C(=O)CCl)[C@@H](C)C[C@H]2[C@@H]3CCC4=CC(=O)C=C[C@]4(C)[C@@]3(F)[C@@H](O)C[C@@]21C	u	-26%
CC(CN(C)C)CN1c2ccccc2S(=O)(=O)c2ccccc21 (configuration not stated)	u	-5%
CC(C)CON=C1C[C@@H](O)[C@@H](O)[C@@H]2[C@H]3C(=O)N(Cc4ccc5c(c4)OCO5)C(=O)[C@@H]3CC[C@H]12	30%[8.59 µM]	20%[8.59 µM]
CCN1C(=NCCc2ccccn2)NC(c2cccc(C(F)(F)F)c2)C(C(=O)OC)=C1C (configuration not stated)	-20%[8.59 µM]	33%[8.59 µM]
COC(=O)c1ccc(CN2C(=O)[C@]3(O[C@H](C)CC4=CCCC43)c3c(Br)cccc32)cc1 (some centres not stated)	5%[8.59 µM]	-6%[8.59 µM]
CCOC(=O)CN1C(=O)[C@]2(OCCC=C[C@@H]2C)c2ccccc21	1%[8.59 µM]	11%[8.59 µM]
COC(=O)C1=C(C(=O)OC)[C@@H]2N(C)c3ccccc3[C@@]23C[C@@H](C(=O)OC)N(C(=O)NCCBr)C3=N1	u	-1%[8.59 µM]
SMILES	MARV entry inh	Lassa entry
Cc1ccccc1OCC(O)CNCCOc1ccc(C(N)=O)cc1 (configuration not stated)	-4%	-1%
CCS(=O)(=O)c1ccc(OC)c(Nc2ncc(-c3cccc(C(C)=O)c3)o2)c1	-27%	-31%
Cc1c(-c2ccc(Cl)cc2)noc1C1CCN(CCc2ccccc2)CC1	u	0%
CC(CCN1CCCCc2nc(C)c(C)cc21)=NO[C@H](C)CN1CCCc2nc(C)c(C)cc21	u	-12%[8.59 µM]
CC(=O)OC[C@H]1O[C@H](CCON=C(C)CCN2CCCCc3nc(C)c(C)cc32)C=C[C@H]1OC(C)=O	16%[8.59 µM]	-4%[8.59 µM]
CCC(C(=O)O)c1ccccc1 (configuration not stated)	-14%	-1%
COc1ccc(-c2oc3ncnc(N)c3c2-c2ccc(NC(=O)Nc3cc(C(F)(F)F)ccc3F)cc2)cc1	13µM*	x
CCCCCCCC(=O)CC[C@@H]1[C@@H](C/C=C\CCCC(=O)OC(C)C)[C@@H](O)C[C@H]1O	u	16µM*
C=CCN1C(=O)[C@]2(OCCC=C[C@@H]2C)c2cc(OC)ccc21	37%[8.59 µM]	31%[8.59 µM]
CCCCCCCCC(=O)NCc1ccc(O)c(OC)c1	5%	0%
CN1C2CCC1CC(OC(=O)C1CCC(C(=O)OC3CC4CCC(C3)N4C)(c3ccccc3)c3ccccc31)C2 (configuration not stated)	6.3µM*	u
C[C@@H]1CC[C@H]2[C@@H](C)C(=O)O[C@@H]3O[C@@]4(C)CC[C@@H]1[C@]32OO4	1.8µM*	2.2µM*
COc1cc(/C=C/C(=O)N2CCN(CC(=O)N3CCCC3)CC2)cc(OC)c1OC	12%	-12%
COc1ccccc1CNCCCCCCNCCCCCCCCNCCCCCCNCc1ccccc1OC	7.9µM*	u
O=C(OCc1cn([C@H]2CN(C(=O)c3cccs3)[C@@H](c3ccc(Cl)cc3)C[C@H]2O)nn1)c1ccccc1	-9%	-12%
CC(C)[C@@H]1NC(=O)[C@@H](Cc2ccccc2)NC(=O)[C@H](CC(=O)O)NC(=O)CNC(=O)[C@H](CCCN=C(N)N)NC1=O	-14%	-19%
COC(=O)[C@]12CCC(C)(C)C[C@H]1[C@H]1C(=O)C=C3[C@@]4(C)C=C(C#N)C(=O)C(C)(C)[C@@H]4CC[C@@]3(C)[C@]1(C)CC2	3.2µM*	3.5µM*
C[C@@H]1[C@@H]2Cc3ccc(O)cc3[C@@]1(C)CCN2CCc1ccccc1	20µM*	u
CCN(CC)CCNC(=O)c1ccc(NS(C)(=O)=O)cc1	1%	0%
C=C1C(=O)O[C@@H]2[C@H]3O[C@]3(C)CCC=C(C)CC[C@@H]12	16µM*	22µM*
COc1ccc(COC(=O)NN=C2C[C@@H](O)[C@@H](O)[C@@H]3[C@H]4C(=O)N(C5CCCCC5)C(=O)[C@@H]4CC[C@@H]23)cc1	-29%[8.59 µM]	x
CCCCCCC[N+](CC)(CC)CCCCc1ccc(Cl)cc1	u	5µM*
COc1ccc2c3c1O[C@H]1C(=O)CC[C@@]4(O)C(C2)N(CC2CC2)CCC314 (some centres not stated)	u	-7%
c1ccc2c(c1)Sc1ccccc1N2C[C@@H]1CN2CCC1CC2	12%	3%
CC(C)C[C@H](NC(=O)[C@H](CCc1ccccc1)NC(=O)CN1CCOCC1)C(=O)N[C@@H](Cc1ccccc1)C(=O)N[C@@H](CC(C)C)C(=O)[C@@]1(C)CO1	u	11µM*
SMILES	MARV entry inh	Lassa entry
COc1ccc(/C=C/c2cc(O)cc(O)c2)cc1	1%	-3%
COC(=O)C1=C(C)C(=O)[C@]2(O)c3ccccc3N(C)[C@]12C	18%[8.59 µM]	-18%[8.59 µM]
O=S1(=O)CCSCCN1Cc1ccc(Cl)cc1	22%	-16%
C=C1CCC(O)C/C1=C/C=C1\CCC[C@]2(C)[C@@H]([C@H](C)CCCC(C)C)CC[C@@H]12 (some centres not stated)	-17%	-16%
COC(=O)[C@H]1[C@H]2C[C@@H]3c4[nH]c5cc(OC)ccc5c4CCN3C[C@H]2C[C@@H](OC(=O)/C=C/c2cc(OC)c(OC)c(OC)c2)[C@@H]1OC	10µM*	-28%[17.8 µM]
O=C1C[C@@H](c2ccc(O)c(O)c2)Oc2c1ccc(O[C@@H]1O[C@H](CO)[C@@H](O)[C@H](O)[C@H]1O)c2O	u	-1%
O=C(OCc1cn([C@@H]2C[C@H](c3ccccc3)N(CC3CCCCC3)C[C@@H]2O)nn1)c1ccccc1	-29%	-21%
C[C@@H]1CC[C@H]2C(=O)N(Cc3ccccc3)C[C@@H](O)CN2[C@@H]1c1cccc(Br)c1	-22%[8.59 µM]	x
CCCCCCCCCCCCCCCCOCCOCCOCCOCCOCCOCCOCCOCCOCCOCCOCCOCCOCCOCCOCCOCCOCCOCCOCCOCCO	u	16µM*
C=CCN1CCC2(C)c3cc(O)ccc3CC1C2C (configuration not stated)	u	1%
COC(=O)C(O)C(O)(CCC(C)C)C(=O)OC1C(OC)=CC23CCCN2CCc2cc4c(cc2C13)OCO4 (configuration not stated)	0.004µM*	0.13µM*
COC(=O)C1=C(C)N(Cc2ccccc2)C(=O)NC1CCc1ccccc1 (configuration not stated)	23%[8.59 µM]	6%[8.59 µM]
COc1cc(Nc2ncc(-c3ccccc3)o2)cc(OC)c1	58%	110%
CN1C/C(=C/c2ccc(B(O)O)cc2)C(=O)/C(=C/c2ccc(B(O)O)cc2)C1	6.3µM*	13µM*
COc1c(C)c2c(c(O)c1C/C=C(\C)CCC(=O)OCCN1CCOCC1)C(=O)OC2	1.1µM*	1.1µM*
